Source: ChEMBL document CHEMBL3988442, “University of Dundee, Small-Polar-MMV Screening Library” (2021)

Tests used:
[1] = target: T1, Aspartate--tRNA(Asp/Asn) ligase (Mycobacterium tuberculosis (strain ATCC 25618 / H37Rv)) (UniProt P9WFW3); test: Assay for Asp RNA synthetase-1 from Mycobacterium tuberculosis; type: functional; set-up: scale not given: direction of the effect not stated beside the values; settings: 30 µM; further: in the data most compounds retested in dose-response had high values
T1 sequence (whole entry): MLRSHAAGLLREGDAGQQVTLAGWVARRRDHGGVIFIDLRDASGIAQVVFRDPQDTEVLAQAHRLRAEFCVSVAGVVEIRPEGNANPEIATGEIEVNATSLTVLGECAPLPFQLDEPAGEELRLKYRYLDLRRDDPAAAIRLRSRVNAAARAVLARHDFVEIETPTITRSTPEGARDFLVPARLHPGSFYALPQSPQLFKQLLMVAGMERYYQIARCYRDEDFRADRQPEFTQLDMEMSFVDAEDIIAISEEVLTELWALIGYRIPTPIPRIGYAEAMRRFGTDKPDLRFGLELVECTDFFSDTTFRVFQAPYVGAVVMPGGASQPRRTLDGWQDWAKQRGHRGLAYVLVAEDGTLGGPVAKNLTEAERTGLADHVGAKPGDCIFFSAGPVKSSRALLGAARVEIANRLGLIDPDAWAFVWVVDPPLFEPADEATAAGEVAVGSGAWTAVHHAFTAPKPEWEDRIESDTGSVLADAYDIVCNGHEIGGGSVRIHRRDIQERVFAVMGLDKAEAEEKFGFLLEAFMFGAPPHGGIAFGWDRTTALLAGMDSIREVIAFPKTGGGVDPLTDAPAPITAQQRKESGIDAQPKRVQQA

[2] = target: Shiga toxin 2 (Escherichia coli O157:H7) (UniProt P09385+P09386); test: E. coli 0.157:H7 Shiga Toxin SOP - stx2 screening assay; type: functional; set-up: scale not given: direction of the effect not stated beside the values; settings: 30 µM

Compound | Percent Effect [1] | Percent Effect [2]
CCOc1cc(F)ccc1NS(=O)(=O)c1cc(C)c(C(=O)O)s1 | 1.85% | -9.96%
Cc1csc(N2CCN(C(=O)CCNc3ncccn3)CC2)n1 | 1.38% | 21.6%
CN(C(=O)Cn1nc(-c2ccc(F)cc2)ccc1=O)C1CCS(=O)(=O)C1 (configuration not stated) | 3.06% | 1.8%
O=C(C[C@@H]1COC[C@H]2CN(Cc3ccc(F)cc3)C[C@@H]12)N1CCCCO1 | 3.14% | -37.2%
Cc1noc(C2CCN(C(=O)CCc3nccs3)CC2)n1 | -2.48% | -79.2%
O=C([C@H]1COC[C@H]2CN(C3CCCC3)C[C@H]21)N1CCCCO1 | 5.94% | -2.98%
CCS(=O)(=O)CCN1CCC(N(C)Cc2noc(C(C)C)n2)C1 (configuration not stated) | 0% | -10.7%
Cc1nc(CSCCC(=O)NCc2cccnc2N(C)C)cs1 | 1.66% | -9.97%
COc1c(C2CCCN2C(=O)c2ccnc(N(C)C)c2)c(C)nn1C (configuration not stated) | 2.59% | 25.8%
CS(=O)(=O)c1ccc(CNC2CCCN(c3cccnn3)C2)cc1 (configuration not stated) | -4.64% | 4.3%
Cc1nn(C)c(N(C)C)c1CNC(C)c1cccc(OC(C)C)c1 (configuration not stated) | -3.06% | -5.32%
Cc1ccc(C(=O)N2CCC3(CC2)NC(=O)CC3c2ccccc2)cn1 (configuration not stated) | 3.23% | -13.9%
CCN(CC)c1ccc(NS(=O)(=O)c2cnn(C)c2)cn1 | 2.14% | -30.7%
CC(=O)N1CCOC2(CCN(C(=O)c3cnoc3C)CC2)C1 | -1.11% | 4.56%
O=C(CCO)N1CCOC2(CCCN(C(=O)c3ccco3)C2)C1 (configuration not stated) | -4.34% | -15.2%
CCc1c(C)sc(NC(=O)CN2CCN(CC)CC2)c1C(=O)OC | -1.36% | -31.3%
CCCc1nnsc1C(=O)NCC1CCN(S(C)(=O)=O)CC1 | -7.1% | -1.41%
CC1c2ncc(Cn3cncn3)n2CCN1C1CCOCC1 (configuration not stated) | 2.5% | -1.95%
Cc1ccc(CCC(=O)N2CCCC(n3cncn3)C2)c(C)c1 (configuration not stated) | -4.98% | 10.1%
CC(C)(C)c1ncc(C(=O)NCCNC(=O)c2ccccc2)s1 | 1.94% | 36.9%
Cc1n[nH]c(C2CN(C(=O)c3ccco3)CCO2)n1 (configuration not stated) | 2.88% | 5.26%
Cc1nc(CN2CCN(C(=O)c3ccn(C)c(=O)c3)CC2)cs1 | 4.03% | -43.8%
CSCC(C)(O)CNC(=O)c1ccc(Br)cc1F (configuration not stated) | 3.26% | 13.2%

Compound | Percent Effect [1] | Percent Effect [2]
CCn1c(NCc2ccco2)nc2c(C)nn(C)c2c1=O | -3.66% | -41.1%
O=C(NCc1cnc2n1CCN(CC1CC1)CC2)C1CCC1 | -5.77% | 7.18%
CCOc1ncccc1NC(=O)N1CCc2ccccc2C1 | 19.1% | 3.47%
CCc1nc(CN2CCCN(C(=O)COCC3CC3)CC2)cs1 | -3.19% | -49.1%
O=C1NCCN1C1CCCN(Cc2nnc(-c3ccc(F)cc3)o2)C1 (configuration not stated) | -2.77% | -40.1%
COC(=O)Cn1cccc(S(=O)(=O)N2CCC(C)CC2)c1=O | -4.76% | -36.3%
Cc1nnn2c1COCC(CNC(=O)c1ccc3[nH]ccc3c1)C2 (configuration not stated) | 0.238% | -35.3%
c1nc2c(c(C3CC3)n1)CCN(CC1CCOC1)CC2 (configuration not stated) | 3.35% | -6.27%
O=C(NCc1nnc2n1CCCC2)N(Cc1ccccc1F)C1CC1 | -1.44% | 7.01%
CC(C)c1ccc(C(C)NC(=O)N2CCC(n3cncn3)CC2)cc1 (configuration not stated) | -0.885% | 3.93%
Cc1nccc(C2CN(Cc3cc[nH]n3)CCO2)n1 (configuration not stated) | -1.53% | 2.02%
CS(=O)(=O)N1CCC2(CN(C(=O)c3cccnc3)C2)C1 | -2.07% | -24.7%
CCc1nc(CC(=O)Nc2cnn(CC3CCCO3)c2)cs1 (configuration not stated) | 1.86% | -10.7%
CC1CN(Cc2noc(C3CC3)n2)CCN1Cc1nccn1C (configuration not stated) | -4.25% | -11.1%
Cc1ccc(CN2Cc3c(C(=O)N(C)C)nn(C)c3C2)s1 | 1.3% | -23.6%
O=C(NCc1nn(-c2ccccc2)c2c1CCC2)N1CCSCC1 | -2.32% | 34%
O=C(Cc1ccc(O)c(Cl)c1)N1CCCCC1CCn1cccn1 (configuration not stated) | -0.725% | -11.4%
c1ccc(CCCN2CC(n3cccn3)C2)cc1 | -4.05% | -12.1%
Cc1nc(C)n(CC2CN(Cc3cccc4c3OCCO4)CCO2)n1 (configuration not stated) | -4.36% | 23.8%
CCC1CN(C(=O)Nc2cnc3c(cnn3C(C)C)c2)CCO1 (configuration not stated) | 0.932% | 13.4%
CNC(=O)N1CCc2cc(C(=O)N(C)C)c(NCC3CC3)nc2CC1 | 1.99% | -3.46%
CC(C)(CNC(=O)OC(C)(C)C)NC(=O)C1CC(=O)N(C2CC2)C1 (configuration not stated) | 3.37% | -23.3%
CCC(C)N(C)CCNC(=O)NCc1cccc(-n2cncn2)c1 (configuration not stated) | -1.54% | -5.27%
